Data on 60 compounds can be found in PubChem BioAssay AID2058 (Sanford-Burnham Center for Chemical Genomics, 2009).

About 150 (0.052%) of roughly 290,000 compounds were called active.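 How the source made its calls: active means inhibition of at least 50% with at least 30 cells and total cytoplasm GFP at most 10,000,000; inconclusive means under 30 cells or total GFP of 10,000,000 plus; inactive means the rest.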 Shown is part of a subset that was picked to be rich in actives. Results with a measured potency or affinity are listed apart.

The target in the assay is G-protein coupled receptor 35 (Homo sapiens) (UniProt Q9HC97). In words: GPR35 antagonists blocking zaprinast-driven arrestin recruitment, primary screen, imaging, U2OS, beta-arrestin-GFP, zaprinast agonist (AID 2058). The note with it: U2OS GPR35 beta-arrestin-GFP translocation imaging, zaprinast antagonism; at 10 µM; hits give high values. (Activated receptors often draw arrestin, which recruitment assays turn into a signal.)
Sequence of G-protein coupled receptor 35 (Homo sapiens) (Q9HC97 whole entry, looked up): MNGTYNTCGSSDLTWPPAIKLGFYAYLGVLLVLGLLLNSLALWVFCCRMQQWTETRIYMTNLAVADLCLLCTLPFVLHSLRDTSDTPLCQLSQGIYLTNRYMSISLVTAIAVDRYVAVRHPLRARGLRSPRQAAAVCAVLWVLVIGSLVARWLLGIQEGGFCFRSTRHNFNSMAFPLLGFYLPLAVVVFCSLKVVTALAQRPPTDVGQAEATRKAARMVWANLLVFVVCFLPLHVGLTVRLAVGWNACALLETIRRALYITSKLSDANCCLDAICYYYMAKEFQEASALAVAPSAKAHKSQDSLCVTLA
Consider `COc1ccc(OCC(O)CNC(=O)Nc2ccccc2)cc1` (stereo not given), for which the inhibition (in general, the relative decrease from the control value, in per cent) is 1.5% (inactive).
Under `COc1ccc(C(=O)/C=C/c2ccc(N3CCCCC3)c([N+](=O)[O-])c2)cc1` stands 2.4% (inactive); under `CC(NC(=O)CN1CCCC1)C12CC3CC(CC(C3)C1)C2` (stereo not given), 1.4% (inactive).
On to `COc1cccc(CNS(=O)(=O)c2ccc3c(c2)N(C(C)=O)CCO3)c1`, for which the inhibition is -10.2% (inactive).
Regarding `CCOc1cccc(/C=C(/C#N)c2nc3ccccc3[nH]2)c1OCC(=O)O`, the inhibition was -3.5% (inactive).
As to `COc1ccccc1N1CCN(CCCn2c(=S)[nH]c3ccccc3c2=O)CC1`, the inhibition was -1.1% (inactive).
In the case of `Cc1oc(-c2ccccc2F)nc1CN1CCC(C(=O)NC2CC2)CC1`, the inhibition was -1.6% (inactive).
As for `CC(=O)NNC(=O)CN1C(=O)/C(=C/c2ccccc2)SC1=S`, the inhibition was -0.2% (inactive).
Under `O=C(CCCN1C(=O)/C(=C\c2ccccc2)SC1=S)Nc1ccc(O)cc1` stands 23.5% (inactive); under `NS(=O)(=O)c1cccc(C(=O)NC2CCSc3ccccc32)c1` (stereo not given), -7.4% (inactive).
Under `Cc1ccc(OCCC(=O)NCCc2ccc(S(N)(=O)=O)cc2)cc1` stands 21.9% (inactive); under `O=C(CCN1C(=O)S/C(=C\c2ccc(Cl)cc2)C1=O)Nc1ccc(C(=O)O)cc1`, 4.2% (inactive); under `CS(=O)(=O)c1ccc(NCCc2ccc(S(N)(=O)=O)cc2)c([N+](=O)[O-])c1`, -3.1% (inactive).
Under `CCOC(=O)CC1C(=O)NCCN1c1nc2c(C)cccn2c(=O)c1/C=C1\SC(=S)N(C(C)CC)C1=O` (stereo not given) stands 55.7% (active).
On to `Cc1ccc(C2C3CSCC=C3C(C#N)=C(N)C2(C#N)C#N)cc1` (stereo not given), for which the inhibition was 1.6% (inactive).
The same measure for `CN(C)C=NC(=O)c1ccc(N2CCN(c3ncc(C(F)(F)F)cc3Cl)CC2)cc1`: 14.6% (inactive); for `COc1ccc(/C=C2\SC(=S)N(CCCC(=O)Nc3ccc(C(=O)O)cc3)C2=O)cc1OC`: 30% (inactive).
The same measure for `Cc1ccc(C(OCC(O)CNC(CO)C(O)c2ccc([N+](=O)[O-])cc2)c2ccccc2)cc1` (stereo not given): 2% (inactive); for `CCOc1cc(N(CC)CC)ccc1/C=C(/C#N)c1nc2ccccc2[nH]1`: 99.9% (active).
The same measure for `CCc1nnc(NS(=O)(=O)c2ccc(NC(=S)NC(=O)/C=C/c3ccccc3)cc2)s1`: -2.9% (inactive).
`O=C(/C=C/c1cccs1)c1cc(Cl)ccc1O`: the inhibition was -8.1% (inactive).
The same measure for `CC(=O)N1CC=C2C(C#N)=C(N)C(C#N)(C#N)C(CCc3ccccc3)C2C1` (stereo not given): -5.1% (inactive); for `CC(=O)N1C=Cc2c(c(C)c3c([nH]c4ccccc43)c2C)C1`: 71.5% (active).
The same measure for `COC(=O)c1cnn(-c2ccc(Cl)cc2)c1/C=N/NC(N)=S`: 7% (inactive).
Under `COC(=O)CSc1nc2ccc(NC(=O)c3ccccc3C(=O)N3CCOCC3)cc2s1` stands -10.4% (inactive); under `C/C=C(\C)C(=O)NCCN1C2=NC[C@@H](Cc3ccccc3)N2C[C@H]1Cc1ccc(O)cc1`, 1% (inactive); under `CCc1ccccc1NC(=O)c1cccc(NC(=O)/C=C/c2ccco2)c1`, 10.4% (inactive).
Take `N#C/C(=C\c1ccc(N2CCOCC2)o1)c1nc2ccccc2[nH]1`: the inhibition is 26.1% (inactive).
The same measure for `O=C(CCCN1C(=O)/C(=C\c2ccccc2)SC1=S)Nc1ccc(O)cc1C(=O)O`: -10% (inactive); for `Cc1ccc(NC(=O)C2C(c3ccccc3)C=CC(c3ccccc3)C2C(=O)O)cc1` (stereo not given): -4.3% (inactive).
Under `Cc1ccc(C2C3CN(C(C)C)CC=C3C(C#N)=C(N)C2(C#N)C#N)cc1` (stereo not given) stands 100% (active).
With `COc1ccc2c(c1)NC(c1ccc(N(C)C)cc1)c1cccn1-2` (stereo not given), the inhibition is 83.6% (active).
`COC(=O)c1cc(OC)c(OC)cc1N1C(=O)CCCC1=O`: the inhibition is 8.7% (inactive).
Under `Oc1ccc(-c2sc(Nc3ccccc3)n[n+]2-c2ccc(F)cc2)cc1` stands 10.2% (inactive).
The same measure for `COc1ccc(/C=c2\s/c(=C/C(=O)c3ccc(C)cc3)[nH]c2=O)cc1OC`: 8.2% (inactive); for `O=c1cc(CSCc2ccc(Cl)cc2)[nH]c(=O)[nH]1`: 2.3% (inactive); for `O=C(CCN1C(=O)/C(=C/c2ccc(Cl)cc2)SC1=S)Nc1cccc(C(=O)O)c1`: 1.5% (inactive).
Under `CCc1nnc(NS(=O)(=O)c2ccc(NC(=S)NC(=O)/C=C/c3ccc(F)cc3)cc2)s1` stands 11.3% (inactive); under `N#CC(C#N)=C1C=C2C=C(N3CCCCCC3)CCC2CC1` (stereo not given), 46% (inactive); under `CCOc1cc(/C=C(\C#N)c2nc3ccccc3[nH]2)ccc1OC(C)C(=O)O` (stereo not given), 9.3% (inactive).
Turning to `Cc1csc2c(N3CCC(C(=O)O)CC3)ncnc12`, the inhibition was -2.1% (inactive).
Turning to `CN(Cc1nc(-c2cccc(Cl)c2)no1)C1CCOCC1`, the inhibition was -8.4% (inactive).
The same measure for `CC1CCN(S(=O)(=O)c2cccc(S(=O)(=O)N3CCCC3)c2)CC1`: 4.8% (inactive); for `Clc1ccc(Cn2ncc3c(N4CCCC4)ncnc32)cc1`: -11.9% (inactive); for `CC(=O)N(c1ccccc1)C1CCCC1`: -22.8% (inactive).
The same measure for `CC1=C(C(=O)OCc2ccccc2)C(c2ccccc2Cl)NC(=O)N1CCCCCC(=O)O` (stereo not given): 0.1% (inactive); for `O=c1cc(N=Nc2ccc(Cl)cc2)[nH]c(=O)[nH]1`: 52.2% (active); for `Cc1ccccc1Nc1nnc(SCC(=O)NCc2cccs2)s1`: 0% (inactive).
Under `O=C(COC(=O)Cc1ccsc1)Nc1ccc(Cl)c(S(=O)(=O)N2CCOCC2)c1` stands 23.9% (inactive); under `O=C(NNC(=S)Nc1ccc(F)cc1F)c1ccco1`, -12.7% (inactive); under `CCC(C(=O)O)n1nc(-c2ccccc2)c2cc(Cl)ccc21` (stereo not given), -3.2% (inactive).
Consider `CN1CC=C2C(C#N)=C(N)C(C#N)(C#N)C(Cc3ccccc3)C2C1` (stereo not given), for which the inhibition was 53.4% (active).
The same measure for `CCOc1ccc(NC(=O)C(C)Oc2ccccc2C(=O)Nc2cccc(Cl)c2Cl)cc1` (stereo not given): 12.3% (inactive).
As for `O=C1Oc2ccccc2C(=O)/C1=C/N1CCN(c2ccccc2F)CC1`, the inhibition is -6.9% (inactive).
Under `CCc1c(C)sc(NC(=O)c2ccco2)c1C(=O)N1CCOCC1` stands -15.5% (inactive); under `COC(=O)c1sc(N2C(=O)C(O)=C(C(=O)c3ccc(C)o3)C2c2ccc([N+](=O)[O-])cc2)nc1C` (stereo not given), -3.4% (inactive); under `COc1ccc(C(=O)/C=C/c2ccc(N(C)C)cc2)c(OC)c1`, 21.5% (inactive).
On to `CCOC(=O)N1CCN(C(=O)C2CCN(S(=O)(=O)c3ccc(OCC)cc3)CC2)CC1`, for which the inhibition was 10.5% (inactive).
Take `COc1ccc(OC)c2[nH]c(C(=O)N3CCC(C(=O)O)CC3)cc12`: the inhibition was -3.2% (inactive).
Under `CC(/C=C1\SC(=O)N(CC(=O)Nc2ccc(O)cc2)C1=O)=C\c1ccccc1` stands -6.3% (inactive).
